Source: PubChem BioAssay
DRD3 antagonist = qHTS of D3 Dopamine Receptor Antagonist: qHTS; D3R cells, DiscoveRx beta-arrestin luminescence, antagonist mode; stronger effect = lower value; max response, negative = inhibition, %; 2.5% of 360,000 active; in the data active = max response below about -50%; inconclusive = no clear call, values can overlap the other calls; note: % is set by controls: 0 for no effect and ±100 for the full control effect
Target sequence (P35462 whole entry, looked up): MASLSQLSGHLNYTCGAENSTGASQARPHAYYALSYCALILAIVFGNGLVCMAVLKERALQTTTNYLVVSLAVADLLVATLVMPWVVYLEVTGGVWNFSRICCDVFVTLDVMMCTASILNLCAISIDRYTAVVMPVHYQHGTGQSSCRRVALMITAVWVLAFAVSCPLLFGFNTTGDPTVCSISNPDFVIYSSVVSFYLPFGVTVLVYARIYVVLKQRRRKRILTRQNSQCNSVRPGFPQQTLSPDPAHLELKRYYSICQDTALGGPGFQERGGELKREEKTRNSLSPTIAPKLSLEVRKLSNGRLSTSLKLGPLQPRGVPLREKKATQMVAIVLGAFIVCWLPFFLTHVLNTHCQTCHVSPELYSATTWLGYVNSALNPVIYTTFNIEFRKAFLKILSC
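Cells plated overnight at 1500 cells/well, then exposed to library compounds with dopamine controls for 90 minutes at 37 degrees C. DiscoveRx reagent added for 30–60 minutes at room temperature; luminescence read, quantitative HTS format.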
DRD3 agonist = qHTS of D3 Dopamine Receptor Agonist: qHTS. D(3) dopamine receptor (Homo sapiens), P35462. D3R DiscoveRx beta-arrestin cells, luminescence, 90 min. max activation, %. 0.58% of 410,000 active. AID 652048, 2013; in the data active = max activation above about 30%; note: 0% is about no effect
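Agonist-mode cell screen: cells plated at 1500/well and incubated overnight at 37 °C, then exposed to library compounds for 90 min at 37 °C. Detection reagent was added for 30–60 min at room temperature, and luminescence was read.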
MCF10A rerep = A quantitative high throughput screen for small molecules that induce DNA re-replication in MCF 10a normal breast cells | MCF 10A DNA re-replication, Hoechst nuclear intensity, 48 h | Potency, µM (series often up to 46.1 µM), for the others: at the highest dose activity, positive = re-replication, most hits filed as activators | 2.9% of 350,000 active | AID 624296, 2012; note: potency is the fitted concentration of half-maximal effect; % of control where 0% means no effect; nearly all actives have a fitted effect of over 50% in size
SW480 rereplic = A quantitative high throughput screen for small molecules that induce DNA re-replication in SW480 colon adenocarcinoma cells; SW480 DNA re-replication, Hoechst DNA content imaging, 48 h; Potency, µM (titrated, usually from 46.1 µM), inactives show at the highest dose re-replication activation, usual class: activators; 1.8% of 340,000 active; AID 624297, 2012; note: potency is the fitted concentration of half-maximal effect; % of control where 0% means no effect; nearly all actives have a fitted effect of over 55% in size
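250 cells/well; 23 nL cpd via pin tool; 48 hr, 37 C, 5% CO2; Hoechst 40 min; imager read of total nuclear intensity, ex 405/em 500-530 nm.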
KB-3-1 tox = qHTS assay for MDR1-selective chemotherapeutics: Primary screen using the parental adenocarcinoma cell KB-3-1; KB-3-1 viability, CellTiter-Glo ATP luminescence, 72 h; 1.4% of 400,000 active; Potency, µM (doses to about 46.1 µM), usual class: cytotoxic; AID 1347075, 2019; note: potency is the fitted concentration of half-maximal effect; % is set by controls: 0 for no effect and ±100 for the full control effect; nearly all actives have a fitted effect of over 60% in size
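Parental KB-3-1 viability, qHTS format: 72 h compound exposure, 37 °C; CellTiter-Glo; media-only wells and DMSO plates as controls; concentration-effect fits on corrected data.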
KB-V1 MDR tox = qHTS assay for MDR1-selective chemotherapeutics: Primary screen using the drug-selected MDR subline cells KB-V1 | 3.4% of 400,000 active | KB-V1 MDR cells viability, CellTiter-Glo, 72 h | Potency, µM (highest dose often 46.1 µM), usual class: cytotoxic | AID 1347076, 2019; note: potency is the fitted concentration of half-maximal effect; % is set by controls: 0 for no effect and ±100 for the full control effect; nearly all actives have a fitted effect of over 60% in size
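Cells of the MDR subline KB-V1 are plated, dosed with compound at multiple concentrations, and incubated 72 h at 37 degrees C; CellTiter-Glo is then added and luminescence read after 10 min.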
Active calls of the source: *. Only some compounds are listed: those with a hit (about 8.9% of all), similar ones and a draw of the others. Unless noted, calls come from the whole dose curve; as a rule, active = well fitted curve in the direction sought with a large enough effect; inconclusive = small, poorly fitted or top-dose-only effect, or another doubt; inactive = no such curve, though single readings can be large; an effect the other way counts as inactive or inconclusive.

For COc1cc(NC(=O)CN2C(=O)C(c3ccc(Cl)cc3)=NC23CCCCC3)cc(OC)c1 the results were DRD3 agonist -1.
For OCCN1CCN(C2CCC(c3ccc(F)cc3)c3ccc(F)cc32)CC1 (configuration not stated) the results were DRD3 antagonist -63*, DRD3 agonist -21, MCF10A rerep 21µM*, SW480 rereplic inconclusive, KB-3-1 tox inconclusive and KB-V1 MDR tox inconclusive.
Screening Cc1ccc(CNC(=O)CSCc2ccccc2C)cc1 returned DRD3 agonist 2, KB-3-1 tox inactive and KB-V1 MDR tox inactive.
`COc1cc(OC)c2c(C)cc(=O)oc2c1C(CCN1CCOCC1)c1ccc2c(c1)OCO2` (configuration not stated) gave DRD3 antagonist -69*, DRD3 agonist -60, MCF10A rerep 16%, SW480 rereplic -2%, KB-3-1 tox inactive and KB-V1 MDR tox inactive.
COCCNC(=O)C1=C(N)C(C(=O)Nc2ccc(C)c(S(=O)(=O)N3CCCCC3)c2)SC1=Nc1ccc(C)cc1C (configuration not stated) was read as DRD3 antagonist -22, DRD3 agonist -10, MCF10A rerep inconclusive, SW480 rereplic inconclusive, KB-3-1 tox inactive and KB-V1 MDR tox inactive.
For COC(=O)c1ccc(C2C(C(=O)c3cc4ccccc4o3)=C(O)C(=O)N2c2cc(C)on2)cc1 (configuration not stated) the results were DRD3 antagonist -15, DRD3 agonist -14, MCF10A rerep 23µM*, SW480 rereplic inconclusive, KB-3-1 tox inactive and KB-V1 MDR tox inactive.
Screening CCN(CC)C(=S)SCC(=O)Nc1nc(-c2ccccc2)c(-c2ccccc2)o1 returned DRD3 antagonist -10, DRD3 agonist -7, MCF10A rerep 15%, SW480 rereplic -4%, KB-3-1 tox inconclusive and KB-V1 MDR tox inactive.
`Nc1ncnc2c1nc(Cl)n2[C@@H]1O[C@H](CO)[C@@H](O)[C@@H]1O` gave KB-3-1 tox inconclusive and KB-V1 MDR tox inactive.
For Cc1cccc(C)c1NC(=O)c1nc(S(=O)(=O)Cc2ccccc2)ncc1Cl the results were DRD3 antagonist -64*, DRD3 agonist -23, MCF10A rerep inconclusive, SW480 rereplic inconclusive, KB-3-1 tox inconclusive and KB-V1 MDR tox inconclusive.
For O=C(N/N=C/c1sc(N2CCOCC2)nc1-c1ccccc1)c1cccc(S(=O)(=O)N2CCOCC2)c1 the results were DRD3 antagonist 14, DRD3 agonist 1, MCF10A rerep inconclusive, SW480 rereplic 21µM*, KB-3-1 tox 4.1µM* and KB-V1 MDR tox inactive.
`COc1ccc(NC(=O)CCS(=O)(=O)c2cc3c(cc2C)NC(=O)CO3)cc1Cl` gave DRD3 agonist 8, KB-3-1 tox inactive and KB-V1 MDR tox inactive.
COc1cc(NC(=O)CSc2nc(C)c(C)c(C)n2)c(C)cc1[N+](=O)[O-] was read as DRD3 antagonist 12, DRD3 agonist -1, MCF10A rerep 7%, SW480 rereplic -14%, KB-3-1 tox inactive and KB-V1 MDR tox 15µM*.
`Cc1ccc(CCNc2ncnc3onc(C)c23)cc1` gave DRD3 agonist 6, KB-3-1 tox 2.9µM* and KB-V1 MDR tox inactive.
`O=C1C2CC=CCC2C(=O)N1c1n[nH]c(Cc2ccccc2)n1` (configuration not stated) gave DRD3 antagonist -3, DRD3 agonist 8, MCF10A rerep 7.3µM*, SW480 rereplic 2%, KB-3-1 tox inactive and KB-V1 MDR tox inactive.
For COc1cc(/C=N/Nc2nc3ccccc3s2)ccc1OC(=O)c1ccccc1F the results were DRD3 antagonist -3, DRD3 agonist 3, MCF10A rerep 21µM*, SW480 rereplic inconclusive, KB-3-1 tox inconclusive and KB-V1 MDR tox inconclusive.
`O=C(Nc1ccccc1N1CCCC1)c1cc(S(=O)(=O)N2CCOCC2)ccc1Cl` gave DRD3 antagonist -5, DRD3 agonist 5, MCF10A rerep -1%, SW480 rereplic -3%, KB-3-1 tox inactive and KB-V1 MDR tox inactive.
Screening COc1ccc(NC(=O)NC2COc3ccccc3C2)c(OC)c1 (configuration not stated) returned DRD3 agonist 3, KB-3-1 tox inactive and KB-V1 MDR tox inactive.
For Cc1cc(C)c(OCCCCNCc2ccccc2)c(Cl)c1 the results were DRD3 antagonist -76*, DRD3 agonist -59, MCF10A rerep 23µM*, SW480 rereplic inconclusive, KB-3-1 tox inconclusive and KB-V1 MDR tox 8.2µM*.
CC(OC(=O)C1=Cc2ccccc2OC1)C(=O)NCC1CCCO1 (configuration not stated) was read as DRD3 antagonist 7, DRD3 agonist 1, MCF10A rerep 21µM*, SW480 rereplic 0%, KB-3-1 tox inactive and KB-V1 MDR tox inactive.
Cc1ccc(S(=O)(=O)c2nnn3c2nc(N(C)Cc2ccccc2)c2cc(Cl)ccc23)cc1C was read as DRD3 agonist 1, KB-3-1 tox inactive and KB-V1 MDR tox inactive.
For c1ccc(-c2nc(N3CCNCC3)nc3ccccc23)cc1 the results were DRD3 antagonist -12, DRD3 agonist -3, MCF10A rerep 0.71µM*, SW480 rereplic 23µM*, KB-3-1 tox inactive and KB-V1 MDR tox inconclusive.
Cc1ccc(CCNC(=O)C2COc3ccccc3C2)cc1 (configuration not stated) was read as DRD3 agonist 4, KB-3-1 tox inactive and KB-V1 MDR tox inconclusive.
For Cc1cccc(C)c1NC(=S)NC(C)CCc1ccccc1 (configuration not stated) the results were DRD3 antagonist -8, DRD3 agonist -23, MCF10A rerep 4%, SW480 rereplic 9%, KB-3-1 tox inactive and KB-V1 MDR tox inconclusive.
Screening O=C(Nc1cnn(Cc2ccc(Cl)cc2Cl)c1)c1cc(-c2cccs2)on1 returned DRD3 antagonist 6, DRD3 agonist -21, MCF10A rerep -11%, SW480 rereplic -7%, KB-3-1 tox inactive and KB-V1 MDR tox inconclusive.
O=C(c1cc([N+](=O)[O-])ccc1N1CCCCC1)N1CCc2ccccc21 was read as DRD3 antagonist inconclusive, DRD3 agonist -12, MCF10A rerep 3.7µM*, SW480 rereplic 6.5µM*, KB-3-1 tox 5.8µM* and KB-V1 MDR tox 5.8µM*.
`CC(C)(C)OC(=O)[C@H](Cc1ccccc1)NC(=O)c1[nH]cnc1C(=O)Nc1ccc(Cl)cc1` gave DRD3 antagonist inconclusive, DRD3 agonist -11, MCF10A rerep inconclusive, SW480 rereplic inconclusive, KB-3-1 tox inconclusive and KB-V1 MDR tox inconclusive.
